# PubChem BioAssay (NCATS)
# Records with an inconclusive call do not appear. Unmarked numbers belong to inactive results. Activity calls are given as the source filed them. The call rests on the fitted dose curve; tested in HEK293 reporter line.
# Assay: qHTS for Inhibitors of the Functional Ribonucleoprotein Complex (vRNP) of Lassa (LASV) Arenavirus: LASV Primary Screen - GLuc reporter signal (AID 1347082); further: nearly all actives have a fitted effect of over 60% in size
# Settings: LASV minigenome vRNP, Gaussia luciferase reporter; series mostly up to 57.5 µM; activity change, negative = inhibition: at the top concentration
# On the % scale 0 is the no-effect control and ±100 the full control effect.
row,SMILES,"activity change, negative = inhibition"
1,CC#CCn1c(N2CCC[C@@H](N)C2)nc2c1c(=O)n(Cc1nc(C)c3ccccc3n1)c(=O)n2C,-2.03%
2,CCN(CC)CCCCCCCCOC(=O)c1cc(OC)c(OC)c(OC)c1,-4.97%
3,CCCCC/C=C\C\C=C/C=C/C=C/[C@@H](O)[C@@H](O)CCCC(=O)O,-2.59% [at 0.757 µM]
4,NC(=O)c1cccc2cn(-c3ccc([C@@H]4CCCNC4)cc3)nc12,-15.3%
5,NC(=O)c1c[nH]c2ccccc12,-11.3%
6,COc1cc(Cl)cn2c(-c3cccc(NC4CNC4)n3)cnc12,-30.2%
7,CC(=O)/C=C/C1C(C)=CCC(C)C1(C)C (stereo not given),4.94% [at 115 µM]
8,CC(C)=CC[C@@H](O)C1=CC(=O)c2c(O)ccc(O)c2C1=O,-11.2%
9,O=C1c2ccccc2C(=O)N1Cc1ccccc1,4.46%
10,C=C1C2[C@H](OC(C)=O)[C@@H]3CC(=O)[C@]4(C)OC[C@@]3(C)[C@@]4(O)[C@@H](OC(C)=O)[C@H](OC(C)=O)[C@@]2(COC(=O)c2ccccc2)[C@@H](OC(C)=O)C[C@@H]1O (stereo not given in full),-8.15%

# Assay: qHTS for Inhibitors of the Functional Ribonucleoprotein Complex (vRNP) of Lassa (LASV) Arenavirus: Viability assay - alamar blue signal for LASV Primary Screen (AID 1347083); further: nearly all actives have a fitted effect of over 80% in size; further: potency means the concentration at half of the fitted maximal effect
# Settings: cell viability, alamar blue fluorescence (LASV minigenome counter-screen); series mostly up to 57.5 µM; activity change, negative = reduced viability: at the top concentration
SMILES,Potency,"activity change, negative = reduced viability"
COc1cc(O)c2c(c1)C1OC1C[C@H](O)[C@H](O)C(=O)C=CC[C@H](C)OC2=O (stereo not given in full),38.5 µM (active),
Cc1cccc(-c2[nH]c(C(C)(C)C)nc2-c2ccc3c(c2)OCO3)n1,7.69 µM (active),
CCNC(=O)c1cc2c(-c3cc(OCCN4CCCC4)c(Cl)cc3Cl)nc(N)nc2s1,4.32 µM (active),
CC(C)(C)Cn1c(N)nc2ccc(-c3[nH]c(C(C)(C)C)nc3-c3ccc(F)cc3)nc21,,-92.9%
C[C@]12C=CC(=O)C=C1CC[C@@H]1[C@@H]2CC[C@]2(C)C(=O)CC[C@@H]12,,-16.1%
CCCCCC[C@@H](O)C/C=C\CCCCCCCC(=O)O,,0.559% [at 115 µM]
Nc1ncnc2c1ncn2[C@@H]1O[C@H](CO)C[C@@H]1O,,13%
CC(=O)O[C@@H]1/C=C/[C@](C)(O)C[C@@H](C)C/C=C/[C@H]2[C@H](O)C(C)=C(C)[C@H]3[C@H](Cc4ccccc4)NC(=O)[C@@]123,2 µM (active),
COc1cc2c(cc1OC)CN(CCc1ccc(NC(=O)c3cc(OC)c(OC)cc3NC(=O)c3cnc4ccccc4c3)cc1)CC2,19.3 µM (active),
COc1c2ccoc2c(OC[C@@H](O)C(C)(C)OC)c2oc(=O)ccc12,,-16.1%
Cc1ncc(C[n+]2csc(CCO)c2C)c(N)n1,,0.91% [at 115 µM]
CN(C)Cc1cccc(N=C(c2ccccc2)c2c(O)[nH]c3cc(C(=O)N(C)C)ccc23)c1,13.7 µM (active),
C[C@]1(c2nc3c(C(N)=O)cccc3[nH]2)CCCN1,2.73 µM (active),
CC(C)(N)c1ccc(-c2nc3ccccc3nc2-c2ccccc2)cc1,19.3 µM (active),
COCCCCC(=NOCCN)c1ccc(C(F)(F)F)cc1,1.93 µM (active),
Cc1cc(OCCCS(C)(=O)=O)cc(C)c1-c1cccc(COc2ccc3c(c2)OC[C@H]3CC(=O)O)c1,,-20.8%
COc1ccc(-c2cc3c(C)nc(N)nc3n(C3CCC(OCCO)CC3)c2=O)cn1 (stereo not given),0.0544 µM (active),
COc1ccc(CCC(=O)c2c(O)cc(O[C@@H]3O[C@H](CO)[C@@H](O)[C@H](O)[C@@H]3O[C@@H]3O[C@@H](C)[C@H](O)[C@@H](O)[C@@H]3O)cc2O)cc1O,5.44 µM (active),
C=CCNc1c(O)cc2c(O)c1C[C@@H](C)C[C@H](OC)[C@@H](O)[C@@H](C)C=C(C)[C@H](OC(N)=O)[C@@H](OC)C=CC=C(C)C(=O)N2,4.85 µM (active),
COc1cc2ncn(-c3cc(OCc4ccccc4S(C)(=O)=O)c(C#N)s3)c2cc1OC,27.3 µM (active),

SMILES,Potency,"activity change, negative = reduced viability"
COc1ccc(-c2cc3nccn3c(Nc3ncccc3C(N)=O)n2)cc1OC,2.17 µM (active),
COc1cccc2c1cc([N+](=O)[O-])c1c(C(=O)O)cc3c(c12)OCO3,,-2.84%
CCCCCCCCCCCCCCCC(N)=O,,2.57% [at 5.82 µM]
C=C(C)[C@@]12OC3(c4ccccc4)O[C@@H]1[C@@H]1[C@@H]4O[C@]4(CO)[C@@H](O)[C@]4(O)C(=O)C(C)=C[C@H]4[C@@]1(O3)[C@H](C)[C@H]2OC(=O)/C=C/C=C/c1ccccc1,,-16%
C=C[C@H]1CN2CC[C@@H]1C[C@@H]2[C@@H](O)c1ccnc2ccc(OC)cc12,,-34.3%
C[C@@H](NCc1cc2ccccc2[nH]1)c1cccc2ccccc12,,-29.7%
CC(C)(C)NC(=O)[C@H]1CN(Cc2cccnc2)CCN1C[C@@H](O)C[C@@H](Cc1ccccc1)C(=O)N[C@H]1c2ccccc2C[C@H]1O,,-25.2%
NC[C@@H]1O[C@H](C23CC4CC(CC(C4)C2)C3)Cc2c1ccc(O)c2O,,-19.7%
Cc1ccc(NC(=O)Nc2cc(C(F)(F)F)ccc2F)cc1Nc1ccc2c(c1)NC(=O)C2=Cc1ccc[nH]1,17.2 µM (active),
COc1cc(C(=O)O[C@@H]2CC(C)=CC[C@@]3(C)CC[C@](O)(C(C)C)[C@H]23)ccc1O,,-12.3%
CC#CCn1c(N2CCC[C@@H](N)C2)nc2c1c(=O)n(Cc1nc(C)c3ccccc3n1)c(=O)n2C,,-8.59%
CCN(CC)CCCCCCCCOC(=O)c1cc(OC)c(OC)c(OC)c1,,-22.6%
CCCCC/C=C\C\C=C/C=C/C=C/[C@@H](O)[C@@H](O)CCCC(=O)O,,14.4% [at 0.757 µM]
NC(=O)c1cccc2cn(-c3ccc([C@@H]4CCCNC4)cc3)nc12,10.9 µM (active),
NC(=O)c1c[nH]c2ccccc12,,-2.02%
COc1cc(Cl)cn2c(-c3cccc(NC4CNC4)n3)cnc12,21.7 µM (active),
CC(=O)/C=C/C1C(C)=CCC(C)C1(C)C (stereo not given),,-0.864% [at 115 µM]
CC(C)=CC[C@@H](O)C1=CC(=O)c2c(O)ccc(O)c2C1=O,,2.54%
O=C1c2ccccc2C(=O)N1Cc1ccccc1,,3.5%
C=C1C2[C@H](OC(C)=O)[C@@H]3CC(=O)[C@]4(C)OC[C@@]3(C)[C@@]4(O)[C@@H](OC(C)=O)[C@H](OC(C)=O)[C@@]2(COC(=O)c2ccccc2)[C@@H](OC(C)=O)C[C@@H]1O (stereo not given in full),,-34.3%
